{"source": "PubChem BioAssay (Tox21)", "note": "Inconclusive results are not listed. Entries that show only a call come without a potency. Unmarked numbers belong to inactive results. Active and inactive are the calls of the source. Calls come from the whole dose curve; as a rule, active = well fitted cell-killing curve with a large enough effect in the repeat runs; inconclusive = weak or mixed curves, or effect the other way; inactive = flat fitted curve, though single readings scatter. Potency is the fitted concentration of half-maximal effect.", "data": [{"assay": "qHTS assay to identify small molecule antagonists of the constitutive androstane receptor (CAR) signaling pathway - cell viability counter screen (AID 1224837); note: nearly all actives have a fitted effect of over 45% in size", "details": "HepG2-CYP2B6-hCAR viability, CellTiter-Fluor, 23 h, co-treated with 50 nM CITCO; series mostly up to 92.4 µM", "procedure,_shortened": "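Counter screen run in HepG2-CYP2B6-hCAR cells: 4 hr settle, compound titration (15 concentrations) with 50 nM CITCO, 23 hr at 37 C/5% CO2, CellTiter-Fluor fluorescence.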", "values": [{"compound": "COCC(=O)N(c1c(C)cccc1C)N1CCOC1=O", "Potency": "inactive"}, {"compound": "CC(=O)Nc1cc([As](=O)(O)O)ccc1O", "Potency": "inactive"}, {"compound": "CNNC", "Potency": "inactive"}, {"compound": "CCC(Cl)[N+](=O)[O-]", "note": "(configuration not stated)", "Potency": "inactive"}, {"compound": "CCCSC(=O)Cl", "Potency": "inactive"}, {"compound": "CC(Cl)(Cl)[N+](=O)[O-]", "Potency": "inactive"}, {"compound": "Cc1ncc2n1-c1ccc(Cl)cc1C(c1ccccc1F)=NC2", "Potency": "inactive"}, {"compound": "CC1=C(C(=O)O)N2C(=O)[C@@H](N)[C@H]2SC1", "activity change, negative = cytotoxicity": "0.992% [at 19 µM]"}, {"compound": "Cc1nnc2n1-c1sc(CCC(=O)N3CCOCC3)cc1C(c1ccccc1Cl)=NC2", "Potency": "inactive"}, {"compound": "CC1CCCCC1NC(=O)Nc1ccccc1", "note": "(configuration not stated)", "Potency": "inactive"}, {"compound": "CCCSP(=S)(OCC)Oc1ccc(Cl)cc1Cl", "note": "(configuration not stated)", "Potency": "inactive"}, {"compound": "COC(=O)c1ccccc1S(=O)(=O)NC(=O)N(C)c1nc(C)nc(OC)n1", "Potency": "inactive"}, {"compound": "CNC(=O)N(C)c1nc2ccccc2s1", "Potency": "inactive"}, {"compound": "CNC(=O)Oc1ccccc1C1OCCO1", "Potency": "inactive"}, {"compound": "CCOc1nc(C(Cl)(Cl)Cl)ns1", "Potency": "inactive"}, {"compound": "CC(=O)[C@H]1CC[C@H]2[C@@H]3CC[C@H]4C[C@H](O)CC[C@]4(C)[C@H]3C(=O)C[C@]12C", "Potency": "inactive"}, {"compound": "O=CNC(N1CCN(C(NC=O)C(Cl)(Cl)Cl)CC1)C(Cl)(Cl)Cl", "note": "(configuration not stated)", "Potency": "inactive"}, {"compound": "Cc1cc(C)nc(Nc2ccccc2)n1", "Potency": "inactive"}, {"compound": "CCCCC(=O)Cl", "Potency": "inactive"}, {"compound": "CCCCN(CCCCO)N=O", "Potency": "inactive"}, {"compound": "COc1cccc2c1cc([N+](=O)[O-])c1c(C(=O)O)cc3c(c12)OCO3", "Potency": "27.3 µM (active)"}, {"compound": "C[C@]12CC[C@H]3[C@@H](CCC4=CC(=O)CC[C@@]43C)[C@@H]1CC[C@@H]2C(=O)O", "Potency": "inactive"}]}]}
